“And” between values parts separate entries of the source, which are not always exact repeats. Equal values may be shown once. This is part of a sample that, as a whole, favours compounds with a hit. Of some 83,000 tested, about 20% had one in any assay.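 For each line, cells grew in 96-well plates with the test compound present at a single concentration for 48 hours.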 Values without a mark were called inactive. The source made the active and inactive calls. Rule for the calls: active = growth percent below 10; inactive = the rest.

This assay concerns MDA-MB-468 breast. As to the kind of experiment: NCI-60 one-dose screen, 48 h (100 = growth as untreated, 0 = no growth, -100 = all killed). To be noted: 10 µM unless noted.
On to `CCOC(=O)c1ccc2c(c1)[n+](=O)c(C(=O)c1ccc3ccccc3c1)c(C(F)(F)F)n2[O-]`, for which the growth is -92.6% (active).
`CNC(=O)c1cc(-c2ccc(NC(=S)Nc3cccc(C(F)(F)F)c3)cc2)nc2cccnc12`: the growth is 47.9%.
With `Clc1ccc(-c2cnc3c(-c4ccnc(N5CCNCC5)c4)cnn3c2)cc1`, the growth was 16.3%.
`Cc1c(-c2noc(-c3ccc([N+](=O)[O-])cc3)n2)no[n+]1[O-]`: the growth was 104%.
Then `Cc1cc(C)n(C(=O)c2sc(=S)n(-c3ccccc3)c2N=Nc2c(N)n[nH]c2N)n1`, with 112%; and `Nc1c(C(=O)Nc2c(Cl)cccc2Cl)sc2nc3c(cc12)CCCC3`, with 82.3%; and `O=C(c1ccccc1)c1ccc(-c2ccc(O)cc2)cc1`, with -16.5% (active).
For the compound `COc1cc(/C=C/c2cc(/C=C/c3ccc(O)c(OC)c3)[nH]c(=O)n2)ccc1O`, the growth is 6.34% (active).
With `CN1CCN(c2nc(-c3cccnc3)nc3sc4c(c23)CCCCCC4)CC1`, the growth was 94.2%.
Then `Cc1ccc(N=Nc2c(N)nc(N)[nH]c2=O)cc1C`, with 84.5%; and `O=C(NNc1nc2cc(F)c(F)cc2n2c(CN3CC4CNCC4C3)ccc12)c1cnccn1` (stereo not given), with -4.58% (active).
The same measure for `Cc1ccc2c(n1)C(=O)C(Cl)=C(Nc1cccc(C(C)C)c1)C2=O`: -9.52% (active).
Regarding `CCC(C)Nc1ccc(N)cc1` (stereo not given), the growth is -30.9% (active).
The same measure for `COc1cc(/C=C2\COc3ccc(-c4ccccc4)cc3C2=O)cc(OC)c1`: 69.3%; for `CCOC(=O)c1c(NC(=O)c2cccc(C(F)(F)F)c2)sc2c(CN3CCN(C)CC3)c(O)ccc12`: -2.41% (active); for `CCN(CC)CCNC(=O)n1cc(-c2ccncc2)c(-c2cc(Cl)cc(OC)c2)n1`: 80.5%.
As for `C=C1CC[C@@H]2[C@](C)(COC(C)=O)[C@H](OC(C)=O)CC[C@@]2(C)[C@@H]1CC(NCc1ccc(F)cc1)C1=CCOC1=O` (stereo not given in full), the growth is 27.5%.
`CC(=O)N[C@H](C(=O)N[C@@H](CCCNC(=N)N)C(=O)N[C@@H](CCCCN)C(=O)N[C@@H](CCCNC(=N)N)C(=O)N[C@]1(C)CCC/C=C\CCC[C@@](C)(C(=O)N[C@@H](CC(C)C)C(=O)N[C@@H](CC(C)C)C(=O)N[C@@H](CCC(N)=O)C(=O)N[C@@H](CCC(=O)O)C(=O)N[C@@H](CCCNC(=N)N)C(=O)N[C@@H](CCC(=O)O)C(=O)N[C@@H](CC(C)C)C(=O)N[C@H](C(=O)N[C@@H](CCC(=O)O)C(N)=O)C(C)C)NC(=O)[C@H](CCCNC(=N)N)NC(=O)[C@H](CC(C)C)NC1=O)C(C)C`: the growth is 109%.
The same measure for `CCCCCc1ccc(S(=O)(=O)Nc2cccc(-c3csc(NC(=O)CCCCCN4CCN(CCO)CC4)n3)c2)cc1`: 85%; for `O=c1c(N=Nc2nccs2)c(-c2ccccc2)[nH]n1-c1nc(-c2ccccc2)cs1`: 29%; for `CN(C)CC1(C)Cc2ccsc2C1O` (stereo not given): 104% and 109%.
As for `C=C(C)[C@@H]1CC[C@]2(C(=O)OCCCC[P+](c3ccccc3)(c3ccccc3)c3ccccc3)CC[C@]3(C)[C@H](CC[C@@H]4[C@@]5(C)CC[C@H](OC(=O)C(Cl)Cl)C(C)(C)[C@@H]5CC[C@]43C)[C@@H]12`, the growth was -61.7% (active).
On to `O=C(/C=C/C12c3ccccc3C(c3ccccc31)C1C(=O)NC(=O)C12)c1ccco1` (stereo not given), for which the growth is 21.8%.
`CCOC(=O)c1c(/N=C2\SC(=O)/C(=C\C(=O)OC)N2NC)sc2c1CCN(C(=O)OCC)C2`: the growth was 100%.
Then `C[PH+](c1nc2ccccc2nc1[PH+](C)C(C)(C)C)C(C)(C)C.C[PH+](c1nc2ccccc2nc1[PH+](C)C(C)(C)C)C(C)(C)C.[Au+].[Cl-]` (stereo not given), with -80.7% (active); and `COc1ccc([C@@H]2c3[nH]c4ccccc4c3C[C@H]3C(=O)N(C4CCN(CC5CCCCC5)CC4)CC(=O)N23)c(OC)c1`, with 58.7%.
For the compound `O=S(=O)(NCCCNc1cc(-c2cn(-c3ccccc3)nc2-c2ccccc2)ccn1)c1ccc(C(F)(F)F)cc1`, the growth is 40.7%.
The same measure for `COC(=O)c1c2c(c(C)[n+]([O-])c1C)C(=O)C(NCCN1CCOCC1)=CC2=O`: 28.8%.
Regarding `COc1ccc(/C=C2\N=C3Sc4cc(Cl)ccc4C(=O)N3C2=O)cc1`, the growth was 113%.
Consider `COc1ccc2c(c1)c(-c1nc(-c3c[nH]c4ncccc34)cs1)cn2CCCN1CCOCC1`, for which the growth is 42%.
The same measure for `COc1ccc(/C=N/NC(=O)c2ccc(-n3cc(-c4ccccc4)nn3)cc2)cc1OC`: 101%; for `COC(=O)CCC(=O)c1ccccc1`: 115%.
The same measure for `O=C(Nc1ccc(Oc2ccc(NC(=O)Nc3ccc([N+](=O)[O-])cc3)cc2)cc1)Nc1ccc([N+](=O)[O-])cc1`: -3.83% (active).
Then `CC1=C(C)C(=O)C(Nc2ccccc2)=C(Cl)C1=O`, with -76% (active); and `CCOC(=O)C(CC(=O)O)=C(C(=O)OCC)C(=O)OCC`, with 97.1%; and `CCOC(=O)C1=C(C)NC(=S)NC1c1ccccc1` (stereo not given), with 98.3%.
Regarding `CC(C)c1ccc(Cn2ccc3c4c(N)nc(NC5CC5)nc4ccc32)cc1`, the growth is -76% (active).
With `CCOC(=O)/C(F)=C/C1CC1C1CCCCC1` (stereo not given), the growth was 96.9%.
As for `CC(=O)c1cc2c(c(O)c1C)C(=O)C(=O)c1c(O)cccc1-2`, the growth was -58% (active).
The same measure for `COc1cc(/C=C/C(=O)c2c(C)oc3nc[nH]c(=O)c23)ccc1O`: 113%.

The record behind these values is PubChem BioAssay (NCI).
